Results filed as inconclusive are left out. A call without a number means that no potency is given here. Active and inactive are the calls of the source. The call rests on the fitted dose curve; in most records, active means well fitted inhibition curve with a large enough effect; inconclusive means small, poorly fitted or top-dose-only effect; inactive means flat fitted curve, though single readings scatter.
Key:
Test in all cases: qHTS profiling for inhibitors of Plasmodium falciparum proliferation (AID 504749); further: nearly all actives have a fitted effect of over 60% in size
Details in all cases: P. falciparum in erythrocytes, SYBR Green DNA, 72 h; series mostly up to 28.7 µM
7G8 = system: 7G8
How it was run: (§1)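 Each compound contacts P. falciparum-infected red blood cells for 72 h at 37 C; lysis buffer (Tris, EDTA, saponin, Triton X, SYBR Green I) is added and fluorescence measured next morning; values normalized to controls.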

AS120 = system: AS120
How it was run: as §1

ATS189 = system: ATS189
How it was run: as §1

CP185 = system: CP185
How it was run: as §1

CP192 = system: CP192
How it was run: as §1

CP201 = system: CP201
How it was run: as §1

CP203 = system: CP203
How it was run: as §1

CP238 = system: CP238
How it was run: as §1

CP247 = system: CP247
How it was run: as §1

CP286 = system: CP286
How it was run: as §1

CP291 = system: CP291
How it was run: as §1

CP305 = system: CP305
How it was run: as §1

CP335 = system: CP335
How it was run: as §1

DFO2036 = system: DFO2036
How it was run: as §1

DIV30 = system: DIV30
How it was run: as §1

GB4 = system: GB4
How it was run: as §1

P94_40 = system: P94_40
How it was run: as §1

TAB109 = system: TAB109
How it was run: as §1

TAB113 = system: TAB113
How it was run: as §1

W2 = system: W2
How it was run: as §1
Potency means the concentration at half of the fitted maximal effect.

Row | SMILES | Potency (7G8) | Potency (AS120) | Potency (ATS189) | Potency (CP185) | Potency (CP192) | Potency (CP201) | Potency (CP203) | Potency (CP238) | Potency (CP247) | Potency (CP286) | Potency (CP291) | Potency (CP305) | Potency (CP335) | Potency (DFO2036) | Potency (DIV30) | Potency (GB4) | Potency (P94_40) | Potency (TAB109) | Potency (TAB113) | Potency (W2)
1 | C[N+]1([O-])[C@H]2CC[C@H]1CC(OC(=O)[C@@H](CO)c1ccccc1)C2 (stereo not given in full) | inactive | inactive | inactive | inactive | inactive | inactive | inactive | inactive | inactive | inactive | inactive | inactive | inactive | inactive | inactive | inactive | inactive | inactive | inactive | inactive
2 | C[C@@H]1O[C@@H](O[C@H]2C[C@@H](O)[C@@]3(CO)[C@H]4[C@H](O)C[C@]5(C)[C@@H](C6=CC(=O)OC6)CC[C@]5(O)[C@H]4CC[C@@]3(O)C2)[C@@H](O)[C@H](O)[C@H]1O | inactive | inactive | inactive | inactive | inactive | inactive | inactive | inactive | inactive | inactive | inactive | inactive | inactive | inactive | inactive | inactive | inactive | inactive | inactive | –
3 | C[C@@H](Cc1ccc(O)cc1)NC[C@@H](O)c1cc(O)cc(O)c1 | inactive | inactive | inactive | inactive | inactive | inactive | inactive | inactive | inactive | inactive | inactive | inactive | inactive | inactive | inactive | inactive | inactive | inactive | inactive | inactive
4 | O=C1C[C@@H]2OCC=C3CN4CC[C@]56c7ccccc7N1[C@@H]5[C@@H]2[C@H]3C[C@H]46 (tested in a mixture with another compound) | – | – | – | – | – | – | – | – | – | – | – | – | – | – | – | – | – | – | – | 6.75 µM (active)
5 | C=C[C@@H]1CN2CC[C@H]1C[C@H]2[C@H](O)c1ccnc2ccccc12 | 158 nM (active) | 891 nM (active) | 794 nM (active) | 1.26 µM (active) | 953 nM (active) | 1.51 µM (active) | 675 nM (active) | 1.41 µM (active) | 2.24 µM (active) | 794 nM (active) | 675 nM (active) | 757 nM (active) | 757 nM (active) | 355 nM (active) | 757 nM (active) | 169 nM (active) | 398 nM (active) | 178 nM (active) | 501 nM (active) | 0.338 µM (active)

— PubChem BioAssay (NCATS)
